# About 3,900 (1.3%) of roughly 310,000 compounds were called active.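 The calls were made as follows: active = compounds whose thallium flux B-score, printed positive for inhibition, exceeds three library SD while starting fluorescence stays within three; inactive = the rest.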 The sample as a whole holds a higher share of actives than the screen did.
# Target: Potassium voltage-gated channel subfamily KQT member 1 (Homo sapiens) (UniProt P51787)
# Assay: KCNQ1 potassium current blockers – cell-based, thallium flux, high-throughput, primary screen (AID 2642);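 also: channel opened by potassium depolarization with thallium stimulus after 20 min compound exposure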
# Conditions: CHO-K1 KCNQ1, FluxOR thallium flux fluorescence, at 10 µM; hits give high values
# Potassium voltage-gated channel subfamily KQT member 1 (Homo sapiens), sequence (P51787 whole entry, looked up): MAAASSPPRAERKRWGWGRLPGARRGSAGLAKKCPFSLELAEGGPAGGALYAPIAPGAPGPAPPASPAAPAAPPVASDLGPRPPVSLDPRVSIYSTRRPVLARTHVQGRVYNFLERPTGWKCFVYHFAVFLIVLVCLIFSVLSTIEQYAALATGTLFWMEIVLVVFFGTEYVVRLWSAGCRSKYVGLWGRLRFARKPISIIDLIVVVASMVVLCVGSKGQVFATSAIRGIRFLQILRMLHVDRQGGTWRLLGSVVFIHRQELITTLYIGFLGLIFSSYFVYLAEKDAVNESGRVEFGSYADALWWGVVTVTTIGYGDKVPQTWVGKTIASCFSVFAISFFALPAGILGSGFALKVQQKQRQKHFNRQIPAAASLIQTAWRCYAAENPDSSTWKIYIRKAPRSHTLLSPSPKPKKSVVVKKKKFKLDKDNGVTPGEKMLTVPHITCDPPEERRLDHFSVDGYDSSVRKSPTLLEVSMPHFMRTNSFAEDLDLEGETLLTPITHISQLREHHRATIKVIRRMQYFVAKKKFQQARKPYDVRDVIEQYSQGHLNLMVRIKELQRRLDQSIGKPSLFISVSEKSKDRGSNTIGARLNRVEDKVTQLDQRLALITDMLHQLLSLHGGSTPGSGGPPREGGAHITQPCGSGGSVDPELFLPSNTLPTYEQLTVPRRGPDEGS
row,SMILES,B-score
1,O=C(O)CCCn1c(=O)c2cccn2c2ccc(F)cc21,inactive
2,COc1cc(N2C(=O)c3ccccc3C2=O)c(Cl)cc1C(=O)OCC(=O)N1CCOCC1,inactive
3,CNC(=S)N1N=C(c2ccccc2)CC1c1ccc(Br)cc1 (configuration not stated),inactive
4,Cc1cccc(N2CCN(C(=O)c3cc4c(=O)[nH]c5ccccc5c4n3C)CC2)c1C,inactive
5,COc1cc(OC)c(OC)cc1/C=N/Nc1ncnc2c1[nH]c1ccc(C)cc12,inactive
6,CNc1nc2c(C)cccn2c(=O)c1C=Nc1ccc(OC)cc1,inactive
7,COC(=O)c1ccc(COC(=O)C2CCN(S(=O)(=O)c3c(Cl)cccc3Cl)CC2)o1,inactive
8,CCN1N=C(c2ccccc2)CCC1=O,inactive
9,COC(=O)CN1C(=O)[C@H]2[C@@H](/C=C/c3ccccc3)N3C(=O)CN(Cc4ccccc4)C(=O)[C@@]3(Cc3ccccc3)[C@H]2C1=O,inactive
10,CC(C)(C)c1ccc(SCCc2ccncc2)cc1,inactive
11,Oc1ccccc1C1=NN(c2ccccc2)C(c2ccccc2)C1 (configuration not stated),7 (active)
12,COc1cc(/C=C(\C#N)c2nc3ccccc3[nH]2)ccc1O,9 (active)
13,CCNS(=O)(=O)c1ccc(NC(=O)Nc2cccc(OC)c2)cc1,inactive
14,COc1ccc(CCNS(=O)(=O)c2cccc([N+](=O)[O-])c2)cc1,inactive
15,COc1ccc(CC(=O)OC(C)C(=O)Nc2ccc(S(N)(=O)=O)cc2)cc1 (configuration not stated),inactive
16,N#Cc1c(NC(=O)CCCN2C(=O)c3ccccc3C2=O)oc(-c2ccccc2)c1-c1ccccc1,6 (active)
17,COc1ccc(-c2oc3ncn(Cc4ccco4)c(=N)c3c2-c2ccc(OC)cc2)cc1,9 (active)
18,COc1ccc(C)cc1NC(=S)Nc1ccccc1SC,inactive
19,CC(Oc1ccc(F)cc1)C(=O)Nc1cc(S(=O)(=O)N2CCOCC2)ccc1N1CCN(C)CC1 (configuration not stated),inactive
20,Cc1ccc(-c2nn(-c3ccccc3)cc2CN(Cc2ccccc2)C(=O)CCC(=O)O)o1,inactive
21,CCOc1cc2c(Cl)ncnc2c(OCC)c1OCC,inactive
22,O=C(NCCN1CCOCC1)/C(=C/c1ccc(F)cc1)NC(=O)c1ccccc1,inactive
23,CC(C)OCCCNC(=O)c1cc(Sc2ccc(F)cc2)nc2ccccc12,inactive
24,CCN(CC)S(=O)(=O)c1ccc(OC(C)C)c(N)c1,inactive
25,CCOC(=O)N1CCN(C(=O)c2ccc(S(=O)(=O)Nc3cccc(C(F)(F)F)c3)cc2)CC1,inactive
26,O=S(=O)(c1cccc2nonc12)N1CCN(c2cccc(Cl)c2)CC1,inactive

row,SMILES,B-score
1,O=[N+]([O-])c1cccc(Nc2c3ccccc3nc3ccccc23)c1,8 (active)
2,CCn1cnc2scc(-c3ccc(C)c(C)c3)c2c1=O,inactive
3,COc1ccc(CNC(=O)/C(C#N)=C/c2cccc(OC)c2OC)cc1,inactive
4,Cc1ccc2c(c1)N(CC(=O)NCC1CCCO1)C(=O)CO2 (configuration not stated),inactive
5,O=C(O)CCC(=O)NCc1ccc2[nH]c3c(c2c1)CCCC3,inactive
6,S=C(NN=C1CCN(Cc2ccccc2)CC1)NC1CCCCC1,inactive
7,Cc1cccc(N2CCN(C(=O)c3cnn4c(C(F)F)cc(-c5ccccc5)nc34)CC2)c1C,7 (active)
8,CC1CCC(N2CC(=O)N(Cc3ccc4c(c3)OCO4)C(c3ccc(F)cc3)C2=O)CC1 (configuration not stated),6 (active)
9,O=C(Nc1cccc(Cl)c1)c1cc(S(=O)(=O)N2CCCCC2)c[nH]1,inactive
10,COc1ccc(OC)c2[nH]c(=O)c(CCNC(=O)C(=O)c3c[nH]c4ccccc34)cc12,inactive
11,CCOC(=O)C(C)Sc1nc2ccccc2c(=O)n1CC1CCCCC1 (configuration not stated),7 (active)
12,Cc1nc(-c2ccc(F)cc2)c(CC(=O)Nc2cccc(S(=O)(=O)N3CCOCC3)c2)s1,inactive
13,COc1cccc(NC(=O)[C@H](Cc2c[nH]c3ccccc23)NC(=O)[C@@H]2Cc3ccccc3CN2)c1,inactive
14,CCOC(=O)c1c(NC(=O)CCCN2CCOCC2)sc2c1CC(C)(C)OC2,inactive
15,COC(=O)c1nc(NC(=O)c2ccc(C(C)(C)C)cc2)n[nH]1,inactive
16,CC(C)(C)NS(=O)(=O)c1ccc(NC(=O)C2CCCO2)cc1 (configuration not stated),inactive
17,Cc1cc(Cl)ccc1NC(=S)NCCCN1CCCC1=O,inactive
18,Cc1nn(C)cc1N1C(=O)c2cccc3c(N)ccc(c23)C1=O,22 (active)
19,COc1ccc(N(CC(=O)Nc2ccc(F)c(F)c2)S(=O)(=O)c2c(C)[nH]c(=O)[nH]c2=O)cc1,inactive
20,CCCCCCCCCCOC(=O)Cn1c(COc2ccc(C)cc2)[n+](C)c2ccccc21,inactive
21,Cc1cc(C)cc(NC(=O)CCN2C(=O)c3ccccc3C2=O)c1,inactive
22,CCCCn1c(SCc2ncc(-c3ccccc3)o2)nc2cc(S(N)(=O)=O)ccc21,inactive
23,CCCCn1ccnc1C(=O)c1cccc(S(=O)(=O)N2c3ccccc3CC2C)c1 (configuration not stated),6 (active)
24,CC(=O)N1CCC(C(=O)Nc2nc(-c3ccccc3)ns2)CC1,inactive
25,CN(C)CCCN1C(=O)CSC1c1ccc([N+](=O)[O-])cc1 (configuration not stated),inactive
26,Cc1ccc(-c2csc(NC(=O)C3=COCCO3)n2)cc1C,12 (active)

row,SMILES,B-score
1,CCCc1nnc(SCC(=O)Nc2ccc(C(=O)OCC)cc2)o1,inactive
2,CC1CCC(NC(=O)C2c3ccccc3C(=O)N2Cc2ccc3c(c2)OCO3)CC1 (configuration not stated),inactive
3,CNS(=O)(=O)c1ccc(N2CCCC2=O)c([N+](=O)[O-])c1,inactive
4,CCc1ccc(NC(=O)N2CCc3ccccc3C2)cc1,inactive
5,NC(=O)C1CCN(C(=O)c2ccc3c(=O)n(Cc4cccc(Br)c4)c(=S)[nH]c3c2)CC1,inactive
6,CC1(C)NC(=O)N(CC(=O)Nc2cc(C(F)(F)F)cc(C(F)(F)F)c2)C1=O,inactive
7,Cc1cc(C)cc(N(CC(=O)NCC2CCCO2)S(=O)(=O)c2c(C)noc2C)c1 (configuration not stated),inactive
8,NS(=O)(=O)c1cc(C(=O)NCCOc2ccccc2)c(Cl)cc1Cl,inactive
9,Cc1cc(=O)oc2cc(OCC(=O)N3CCN(c4ccc(F)cc4)CC3)c(Cl)cc12,inactive
10,CCC1=Nc2cc(C(=O)NCCN3CCCC3)ccc2Sc2ccc(C)cc21,inactive
11,COc1ccc(Cl)cc1NC(=O)C(C)N1CCc2ccccc21 (configuration not stated),7 (active)
12,CN1C2CCC1/C(=C\c1ccccc1Cl)C(=O)/C2=C\c1ccccc1Cl,10 (active)
13,COc1cnc(-c2ccccn2)nc1Oc1ccc(C(C)(C)C)cc1,inactive
14,COc1ccc(Cc2nnc(SCC(=O)Nc3ccc(C)c(C)c3)o2)cc1OC,inactive
15,Cc1nc(C(=O)N2CCCC(C(=O)c3ccc(Cl)cc3)C2)cs1 (configuration not stated),inactive
16,Cc1nnc(SC(C(=O)Nc2cc(Cl)cc(Cl)c2)c2ccccc2)[nH]c1=O (configuration not stated),8 (active)
17,CCC1C=C(c2ccccc2)C=CN=C1N(CC)CC (configuration not stated),inactive
18,O=C(CNS(=O)(=O)c1ccccc1)NCC(=O)OCc1ccccc1F,inactive
19,O=C(NCCc1ccccc1)c1ccc2c(c1)N(Cc1ccccc1)CCS2,10 (active)
20,CCN(Cc1nc2ccccc2c(=O)[nH]1)Cc1cc(=O)oc2cc(C)c(C)cc12,inactive
21,COC(=O)c1cc(NC(=O)c2ccco2)ccc1N1CCOCC1,inactive
22,COc1cccc2c(C)c(C(=O)O)[nH]c12,inactive
23,O=C1/C(=C/c2ccc(F)cc2)SC(=S)N1CCCC(=O)N1CCCCC1CCO (configuration not stated),inactive
24,CCOc1cc(CN2CCCC(CO)(Cc3ccc(F)cc3F)C2)ccc1OC (configuration not stated),inactive
25,Cc1cccc[n+]1CC(=O)c1ccccc1,inactive
26,O=C(OCC(=O)N(CCc1ccccc1)Cc1ccccc1)c1ccccc1[N+](=O)[O-],6 (active)

row,SMILES,B-score
1,O=[N+]([O-])/C(N=Nc1ccccc1)=N\Nc1ccccc1,inactive
2,C/C(=N\NC(=O)Cc1ccccc1[N+](=O)[O-])c1cccnc1,inactive
3,CCOc1ccc(CN2CCN(Cc3c[nH]c4ccccc34)CC2)cc1,12 (active)
4,COC(=O)CNS(=O)(=O)c1ccc(OC)cc1,inactive
5,O=C1c2ccccc2C(=O)c2c1cccc2N1CCN(CCO)CC1,inactive
6,COc1cc(OC)c(S(=O)(=O)Nc2ccccc2C(=O)O)cc1S(=O)(=O)Nc1ccccc1C(=O)O,inactive
7,CC(C)(C)Oc1ncc(Br)c(OC(C)(C)C)n1,inactive
8,CCOC(=O)/C(C#N)=C/c1ccc(N2CCN(Cc3ccccc3)CC2)cc1,inactive
9,Cc1nn(-c2ncc(C(F)(F)F)cc2Cl)c(=O)n1-c1ccccc1,inactive
10,Cn1nc(-c2ccccc2)c(CO)c1Sc1ccccc1,inactive
11,O=C(Nc1cccc(Cl)c1)Nc1ccccc1NS(=O)(=O)c1cccs1,14 (active)
12,COc1ccc(/C=C(\C#N)c2c[nH]c3ccccc23)cc1,inactive
13,Cc1cccc(N2CCN(C(c3ccccc3)c3nnnn3CC3CCCO3)CC2)c1C (configuration not stated),6 (active)
14,COc1ccc(C)cc1NC(=O)NCCCCc1ccccc1,inactive
15,CCCCCCCCn1c2c(c(=N)c3c1CCC3)CCCC2,10 (active)
16,C=CCn1nc(-c2ccccc2)c2c(C)onc2c1=O,inactive
17,CC(C)(C)c1ccc(/C=C/C(=O)NC2CCS(=O)(=O)C2)cc1 (configuration not stated),inactive
18,Brc1ccccc1/C=N/Nc1nc2ccccc2o1,inactive
19,COc1ccc(/C(=N\O)c2nccc3cc(OC)c(OC)cc23)cc1OC,inactive
20,COc1cc(CN2CCNC(=O)C2CC(=O)NCCc2ncccc2C)cc(OC)c1 (configuration not stated),inactive
21,S=C(NCc1ccco1)Nc1ccc2c(c1)OCCO2,inactive
22,CCCc1nn2c(=O)cc(CSCC(=O)Nc3cccc(C)c3)nc2s1,inactive
23,Cc1oc2c(F)c(F)c(F)c(F)c2c1S(=O)(=O)Nc1cccc(C(F)(F)F)c1,12 (active)
24,COc1ccc(-n2c(C)cc(C(=O)COC(=O)c3cc(OC)c(OC)cc3NC(=O)c3cccs3)c2C)cc1,inactive

# Source: PubChem BioAssay AID2642 (Johns Hopkins Ion Channel Center, 2010)
